High-throughput results deposited in PubChem by several laboratories.
ALR H2O2 inh: blocks human ALR sulfhydryl oxidase activity; P55789; purified ALR, DTT oxidation, H2O2 HRP-luminol luminescence; inhibition, % (no concentration beside the values); 290,000 tested, 3.8% active; AID 485317;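 active = mean replicate inhibition above about 79%, with every replicate also reaching it, limit read from the data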
AHR act: activators of human aryl hydrocarbon receptor. AHR-responsive luciferase reporter cells, luminescence. AID 2796. 320,000 tested, 2.5% active. P35869. activation, % at 5 µM; in the data active = activation above about 47%
Bfl-1 A1 inh: inhibitors of the anti-apoptotic protein A1, read as caspase activation; MEF A1-2A-BIM cells, Caspase-Glo 3/7 luminescence, 3 h; percent of clofoctol response, vehicle zero; caspase activation, % (test concentration not listed); 330,000 tested, 0.066% active;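 active = over half of replicate activation scores above 10%, or exactly half above 10 with the replicate mean above 10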
VLA-4 inh: inhibition in a human VLA-4 binding assay. AID 2557. inhibition, % (about 7 µM as worked out from the volumes in the protocol). P13612. VLA-4 expressing cells, ligand binding flow cytometry. 330,000 tested, 0.2% active; in the data active = inhibition above about 50%
Mot1-301 SUMO: inhibitors of SUMOylation pathway: yeast Mot1-301 growth rescue. S. cerevisiae Mot1-301 growth rescue, ATP luminescence, 38.5C; percent above DMSO median, 100 means doubled. growth rescue, % at 18.8 µM. 320,000 tested, 1% active. AID 2716;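 active = every valid replicate shows activation above 250% relative to neutral control wells; inactive = the rest, any valid replicate at or below 250%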
Efflux pump inh: antifungal efflux pump inhibition, Nile Red retention | S. cerevisiae Candida pump triplex | inhibition, % at 10 µM | 330,000 tested, 0.44% active | AID 485275;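 active = plate passing quality check with inhibition over a set limit, or well fluorescence over plate mean plus 4 SD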;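 note: Nile Red retained in pooled yeast measured as flow cytometry median fluorescence; higher means more Nile Red kept so more efflux inhibition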
A number is an active result; 0 = inactive; ? = inconclusive; - = not tested or not shown. Shown are actives, neighbours in structure and some others; about 7.2% of the full set was active somewhere.

SMILES	ALR H2O2 inh	AHR act	Bfl-1 A1 inh	VLA-4 inh	Mot1-301 SUMO	Efflux pump inh
COc1cccc(NC(=O)CN(C)C(=O)c2ccc(-c3cccc(C(F)(F)F)c3)o2)c1	0	0	0	0	0	0
Cc1cc(-c2nnc(CCC(=O)NC(Cc3ccccc3)c3ccccc3)o2)no1 (stereo not drawn)	0	0	0	0	0	0
CCCCOCC(O)CCc1n[nH]c(=S)n1-c1ccccc1 (stereo not drawn)	-	0	0	0	0	0
CSc1ncccc1C(=O)N1CCCC(Nc2ccc(C)c(C)c2)C1 (stereo not drawn)	99	-	0	0	0	0
CC(=O)c1cccc(S(=O)(=O)Nc2ccccc2N2CCOCC2)c1	0	0	0	0	0	0
Cc1nc2oc3ccccc3c(=O)c2c(=O)n1Cc1ccccc1	0	0	0	0	0	0
Oc1cc2c(cc1O)C(c1ccccc1)CNCC2 (stereo not drawn)	97.9	0	0	0	0	0
COc1ccc(N2CCN(C3CCCN(C(=O)CSC)C3)CC2)cc1 (stereo not drawn)	-	0	0	0	0	0
CCOc1ccc(CNc2ccc3c(c2)ncn3C)cc1	82	0	0	0	0	0
COC(=O)CCC(=O)OC1(C)C(=O)C2=CN(Cc3ccccc3)C(c3ccc(OC)cc3)=CC2=C(Br)C1=O (stereo not drawn)	-	0	0	0	0	0
c1ccc2[nH]c(SCc3cn4cccnc4n3)nc2c1	99.2	0	0	0	0	0
COc1ccc(OC)c(/C=C/C(=O)c2ccc3c(c2)OCCO3)c1	0	0	0	0	0	0
COc1cccc(/C=C/c2[nH]c(=O)[nH]c(=O)c2[N+](=O)[O-])c1O	98	0	0	0	0	0
Nc1nc(-c2ccc(F)cc2)cs1	0	0	0	0	0	0
Cc1ccc(S(=O)(=O)/N=C2/NC(=O)/C(=C/c3ccccc3)S2)cc1	0	0	0	0	0	0
COc1ccc2[nH]cc(CCNC(=O)c3ccc4ccccc4n3)c2c1	0	71	0	0	0	0
CN1C(=O)C(C)(C)c2cc(S(=O)(=O)NCC3CCC(C(=O)NCc4ccccc4)CC3)ccc21 (stereo not drawn)	0	0	0	0	0	0
Cc1cc(C)cc(Cn2ncc(Cl)c(Cl)c2=O)c1	96	0	6.7	0	0	0
O=C(O)c1ccccc1OCCOc1ccccc1C(=O)O	0	0	0	0	0	0
Cn1c(CC(=O)Nc2ccccc2F)nnc1SCC(=O)Nc1ccccc1Br	0	0	0	0	0	0
Cc1ccc2[nH]c3c(=O)n(CCC4=CCCCC4)cnc3c2c1	0	0	0	0	0	0
COc1cc(OC)cc(C(=O)Nc2ccc(N3CCOCC3)cc2N2CCOCC2)c1	0	0	0	0	0	0
Cc1cc(Cn2nc(-c3ccccc3)cc2C(=O)NCc2cccs2)on1	0	0	0	-	0	-
Cc1cc(S(=O)(=O)Nc2cc(C)c(O)c(C)c2)c(C)s1	77	0	0	0	0	0
Cc1nc(N)sc1C(=O)N/N=C/c1ccccc1[N+](=O)[O-]	0	58	0	0	0	0
SMILES	ALR H2O2 inh	AHR act	Bfl-1 A1 inh	VLA-4 inh	Mot1-301 SUMO	Efflux pump inh
COc1ccc(OC)c(NC(=O)COC(=O)COc2ccc(Nc3ccccc3)cc2)c1	0	0	0	0	0	0
CC(=O)c1cc(NC(=O)c2cccc(C(F)(F)F)c2)c(=O)oc1/C=C/N(C)C	0	0	0	0	0	0
COCCNC(=S)NNc1ccccc1[N+](=O)[O-]	0	0	0	0	0	0
O=C(CSc1n[nH]c(-c2ccccc2F)n1)NCC(=O)Nc1ccc(F)c(F)c1F	0	0	0	0	0	0
COc1ccc(N(CC(=O)Nc2ccc3c(c2)OCO3)S(C)(=O)=O)c(OC)c1	0	0	0	0	0	0
CCNC(=O)C1CC(=O)N(c2ccc(OCC)cc2)C1 (stereo not drawn)	0	0	0	0	0	0
COc1ccccc1C(=O)Nc1ccc(N2CCN(Cc3ccccc3)CC2)cc1	0	0	0	0	-	0
COc1cccc(N(CC(=O)Nc2ccc3c(c2)OCO3)S(=O)(=O)c2ccccc2)c1	-	76	0	0	0	0
O=C(CCc1nnc2ccc(N3CCCC3)nn12)Nc1cc(F)ccc1F	0	0	0	0	0	0
COc1ccc([N+](=O)[O-])cc1NC(=O)CSc1ccc2ccccc2c1	99	0	0	0	0	0
CCc1nccn1CCC(=O)N1CCCC(Nc2ccc(C(C)C)cc2)C1 (stereo not drawn)	0	0	0	0	0	0
C[C@@H]1O[C@@H](OC[C@@H]2O[C@H](Oc3c(-c4ccc(O)cc4)oc4cc(O)cc(O)c4c3=O)[C@@H](O)[C@H](O)[C@H]2O)[C@H](O)[C@H](O)[C@H]1O	80	0	0	0	0	0
CCOC(=O)c1c(SCC(=O)Nc2nc(C)cs2)nc(=O)[nH]c1C	98.7	0	0	0	0	0
CC(=O)C1=C(C)Nc2ncnn2C1c1ccccc1F (stereo not drawn)	0	0	0	0	0	0
CCOc1ccc(NS(=O)(=O)c2ccc(NS(=O)(=O)c3ccc(SC)cc3)cc2)cc1	0	0	0	0	0	0
Cc1ccc(C)c(SCC(=O)Nc2cccnc2Cl)c1	0	0	0	0	-	0
CCNc1nc(NCC)nc(N/N=C/c2ccc(O)c(O)c2)n1	99	0	0	0	0	0
O=C(COC(=O)c1cnc(Cl)c(Cl)c1)NC1CC1	0	0	0	0	0	0
O=S(=O)(Cc1ccccc1)N1CCc2ccccc21	0	0	0	0	0	2.7
Cc1ccc2nc(NCCO)nc(-c3ccccc3)c2c1	98	0	0	0	0	0
O=C(C[C@H]1C/C=C\CC[C@H](Cc2ccc(F)cc2)C(=O)OC[C@@H]2CCCN2C1=O)N[C@H](CO)Cc1ccccc1	0	0	0	0	0	0
O=C(CN1CCN(c2ccc(O)cc2)CC1)N(C1CC1)C1CCS(=O)(=O)C1 (stereo not drawn)	99.1	0	0	0	0	0
COC(=O)c1c(C)[nH]c(C(=O)C(C)OC(=O)c2cc(C)oc2C)c1C (stereo not drawn)	-	0	0	0	0	0
COc1cc(C(=S)N2CCCCC2)ccc1O	82	0	0	0	0	0
CCc1ccc(NC(=O)C2CC(=O)N(C(C)C)C2)cc1 (stereo not drawn)	0	78.0	0	0	0	0
SMILES	ALR H2O2 inh	AHR act	Bfl-1 A1 inh	VLA-4 inh	Mot1-301 SUMO	Efflux pump inh
COC(=O)COc1cc(OCC(=O)OC)c2c(-c3ccccc3)cc(=O)oc2c1	0	0	0	0	0	0
Cc1cc(C(=O)CCl)c(C)n1CCc1ccccc1	96	61	0	0	0	0
Cc1nnc(NC(=O)Cn2nc(C)c3ccccc3c2=O)s1	0	0	0	0	0	0
O=C1NC(c2ccc3c(c2)OCO3)Nc2ccccc21 (stereo not drawn)	0	145	0	0	0	0
O=C(CSc1ncnc2ccccc12)NCc1ccco1	98.5	0	0	0	0	0
CN(C)c1ccc(/C=N/NC(=O)C(=O)N2CCCCCC2)cc1	99	0	0	0	0	0
O=C1c2ccccc2NC(c2ccccc2Cl)N1N=C1CCCCCC1 (stereo not drawn)	0	0	0	0	0	0
Nc1ccc(O)c2ccccc12	?	57	0	0	0	0
